HCV inhibitor: HCV inhibition. Huh7.5.1 HCVcc-Cre infection, luciferase reporter, 44 h. Potency, µM (doses to about 41.8 µM), for the others: at the top dose activity change, negative = inhibition, usual class: inhibitors. 3.4% of 340,000 active; active = well fitted inhibition curve with a large enough effect; inconclusive = small, poorly fitted or top-dose-only effect, or another doubt; inactive = no such curve, though single readings can be large or run the other way
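Reporter virus HCVcc-Cre (~0.5 moi) infects cells exposed to compound; seeding density 1,000 cells/well with 4 h settling beforehand. Luminescence, 15 sec read, taken 44 h post-infection following a 15 min RT substrate incubation.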
Vaccinia mCherry: inhibitors of vaccinia virus infection (mCherry reporter signal); Vaccinia virus mCherry reporter infection, fluorescence; Potency, µM (doses to about 36.5 µM), inactives show at the top dose activity change, negative = inhibition, hits mostly inhibitors; 0.63% of 310,000 active; calls by dose curve; tested in A549 cells; note: nearly all actives have a fitted effect of over 35% in size
Vaccinia Venus: inhibitors of vaccinia virus (Venus reporter); Vaccinia virus Venus reporter expression, fluorescence; Potency, µM (series often up to 36.5 µM), without a hit: at the top dose activity change, negative = inhibition, hits mostly inhibitors; AID 720580; 0.46% of 330,000 active; calls by dose curve; tested in A549 cells; note: nearly all actives have a fitted effect of over 30% in size
Active calls of the source: *; i = inactive; ? = inconclusive; . = no result shown; ! = not active in a repeat; [ ] = dose if it differs, or a comment. Hits are enriched below; roughly 3.3% of the tested compounds scored in any of these assays. % is set by controls: 0 for no effect and ±100 for the full control effect; potency is the fitted concentration of half-maximal effect.

SMILES	HCV inhibitor	Vaccinia mCherry	Vaccinia Venus
CC(=O)OCC1=C(C(=O)O)N2C(=O)[C@@H](NC(=O)Cc3ccccc3)[C@H]2SC1	16.1%	28.1%	2.8%
COC(=O)c1ccc(C(=O)NCC2Cc3cc(F)cc(-c4cncnc4)c3O2)cc1 (stereo not drawn)	.	i	0.0%
CC1(c2nc3ccccc3[nH]2)CCC(=O)N1Cc1ccc(F)cc1 (stereo not drawn)	.	44.1%	5.5%
CS(=O)(=O)N(CC(=O)Nc1ccc(F)cc1F)C1CCCCC1	11.5%	-11.7%	-12.3%
Brc1cccc(CNCC2CCCO2)c1 (stereo not drawn)	-3.4%	-13.0%	-14.3%
COC(=O)[C@@H]1[C@@H](C(=O)OC)C2(c3ccccc3-c3ccccc32)N(c2ccc(Cl)cc2)N1C#N	1.78µM*	?	?
O=C1Nc2ccccc2/C1=C/c1ccccc1F	?	-9.9%	-24.2%
OC(c1cccnc1)c1ccc2c(c1)CN(Cc1cn(-c3ccccc3)nc1-c1ccccc1)CCO2 (stereo not drawn)	.	-13.0%	4.3%
CCS(=O)(=O)n1nc(-c2ccco2)nc1NCc1ccc(C(C)C)cc1	.	-18.3%	-2.9%
Oc1ccc(Nc2nc(-c3ccc(O)cc3)cs2)cc1	10µM*	.	.
Cc1snc(SCc2ccc(Cl)cc2)c1C#N	-26.3%	.	.
O=C(N/N=C/c1ccc2c(c1)OCO2)c1ccc(COc2cccc3cccnc23)cc1	12.6µM*	-7.0%	-23.8%
COc1cccc2c1OCC(C(=O)O)C2 (stereo not drawn)	-3.5%	-4.7%	-3.0%
COc1ccc(Nc2nnc(SCC(=O)NC(=O)Nc3ccc4c(c3)OCCO4)s2)cc1	11.2µM*	.	.
Cc1cc(C(=O)NC2CCCc3c2cnn3-c2cccc(C)c2C)no1 (stereo not drawn)	11.2µM*	?	2.1%
Cc1nc2ccn(Cc3ccco3)c(=O)c2cc1C(=O)NCc1ccc(Cl)cc1	.	-10.3%	-8.8%
CCOc1ccc(NC(=O)c2ccc3c(c2)OCCO3)cc1S(=O)(=O)N(CC)CC	2.82µM*	.	.
Cc1ccc(NC(=O)CN2C(=O)NC(Cc3c[nH]c4ccccc34)C2=O)cc1S(=O)(=O)N1CCCCC1 (stereo not drawn)	11.2µM*	?	-28.5%
CCCCCC[n+]1ccccc1/C=C/c1ccc(N(C)C)cc1	.	i	i
O=C(c1ccc(Br)cc1)N1CCC2(CC1)NCCc1[nH]cnc12	-2.3%	-16.1%	-4.5%
Cc1ccc(S(=O)(=O)N(C)c2cc(S(=O)(=O)N3CCC(C)CC3)c(C)cc2C)cc1	10µM*	.	-24.6%
CCOc1ccc(C(=O)/C=C/c2cn(CN3CCN(C)CC3)c3ccccc23)cc1	?	-19.5%	-23.3%
O=C(C1CCC(Cn2c(=S)[nH]c3ccccc3c2=O)CC1)N1CCN(c2ccccc2)CC1 (stereo not drawn)	10µM*	?	-28.9%
CC(NC1=CC(=O)c2cccnc2C1=O)C(O)c1ccccc1 (stereo not drawn)	?	?	10µM*
CCOc1ccccc1OCCNC1CCCC1	-11.3%	.	.
SMILES	HCV inhibitor	Vaccinia mCherry	Vaccinia Venus
O=[N+]([O-])c1ccc(Nc2nc(NCCN3CCOCC3)nc(Nc3ccc(Cl)cc3)n2)cc1	.	-25.1%	-29.2%
COc1ccc(C2=NN(S(C)(=O)=O)C(c3cn(-c4ccccc4)nc3-c3cccs3)C2)cc1 (stereo not drawn)	.	-8.1%[7.34 µM]	-13.0%[7.34 µM]
CCOc1ccc2[nH]c3c(NCCOC)ncnc3c2c1	-10.5%	.	.
O=C(CN1C(=O)COc2ccc(S(=O)(=O)N3CCCC3)cc21)N1CCN(c2ccc(Cl)cc2)CC1	.	-19.7%	-9.1%
CN(C(=O)c1cccc(NC(=O)Cc2ccc(NC(=O)C3CCN(C(=O)CCc4ccccc4)CC3)cc2)c1)C1CCCCC1	-15.2%	-19.7%	?
C[C@@H]1CN(Cc2ccc3c(c2)CN(Cc2nc(-c4ccccc4)cs2)CCO3)C[C@H](C)O1	.	-22.5%	-24.7%
CCO[C@@H]1c2c(ccc3ccc(=O)oc23)OC(C)(C)[C@@H]1O	6.5%	-13.6%	3.6%
CCCCC(=O)NC(c1cccc([N+](=O)[O-])c1)c1c(OC(C)=O)ccc2ccccc12 (stereo not drawn)	?	28.2µM*	?
CC(C)n1cc(CN2CCC(n3nccc3NC(=O)C3CCCC3)CC2)cn1	21.6%	-6.9%	-4.9%
COc1ccc[n+](CC(=O)c2ccc(F)cc2)c1	.	-15.6%	-7.1%
Cc1ccc(OCCn2c(Br)nc3c2c(=O)n(C)c(=O)n3C)cc1	8.91µM*	.	.
CCOC(=O)c1cnc2ccc(OC)cc2c1NCc1ccccc1	?	-22.8%	-3.5%
COc1ncnc2c1ncn2CCCNCc1ccc(C)o1	.	-9.4%	-18.7%
O=C(CN1C(=O)NC(Cc2c[nH]c3ccccc23)C1=O)Nc1cccc(S(=O)(=O)N2CCCC2)c1 (stereo not drawn)	?	-28.8%	3.2%
CC12CC[C@H]3[C@@H](CCC4(O)C[C@H](O)CCC34/C=N/NC(=O)c3ccccc3Cl)C1(O)CCC2C1=CC(=O)OC1 (stereo partly drawn)	7.7%	.	.
FC(F)(F)c1cnc(NNC(=S)Nc2ccccc2)c(Cl)c1	.	-18.8%	-28.4%
COc1ccc2oc(=O)c(-c3csc(Nc4ccc(O)cc4)n3)cc2c1	11.2µM*	?	?
CC(C)(C)C(=O)OCOC(=O)[C@@H]1N2C(=O)[C@@H](N=CN3CCCCCC3)[C@H]2SC1(C)C	0.501µM*	-3.0%	-20.7%
COc1cc2c(cc1OC)C(c1ccc(-c3ccc(Cl)c(Cl)c3)o1)=NCC2	12.6µM*	-22.1%	?
Cc1ccc(-c2nc(C(=O)NCC3CCCO3)cc3c2[nH]c2ccccc23)cc1 (stereo not drawn)	?	?	-26.0%
O=C(Cn1c(=O)ccc2cc(S(=O)(=O)N3CCCC3)ccc21)Nc1ccc(Cl)cc1	.	13.3%	9.1%
CN(CC(=O)Nc1ccc(Cl)cc1)C(=O)c1ccc(N2CCCC2=O)cc1	21.9%	.	.
O=C1c2[nH]nc(-c3ccccc3O)c2C(c2cccc(Cl)c2)N1Cc1ccco1 (stereo not drawn)	12.6µM*	.	.
CS(=O)(=O)c1ncc(Cl)c(C(=O)Nc2ccc3ccccc3c2)n1	11.2µM*	10µM*	?
Cc1ccc(S(=O)(=O)c2nc(-c3ccccc3)oc2SCC(=O)NCC2CCCO2)cc1 (stereo not drawn)	10µM*	-10.1%	-11.2%
SMILES	HCV inhibitor	Vaccinia mCherry	Vaccinia Venus
CC(C)CC(C(=O)NC1CCCC1)N(Cc1cccs1)C(=O)c1snc(C(N)=O)c1N (stereo not drawn)	-1.3%	.	.
Cc1nc2ccc(C(=O)N3CCOc4ccc(CN5CCOCC5)cc4C3)cc2nc1C	.	-4.4%	13.7%
OCCN(/C=N/c1nc(-c2ccc(Br)cc2)cs1)CCO	-14.9%	-3.5%	-23.8%
CCCn1c(SCC(=O)Nc2cc(Cl)ccc2Cl)n[nH]c1=O	-25.9%	i	19.2%
S=C(NCc1ccccc1)Nc1ccncc1	1.78µM*	-21.2%	-17.5%
CCN(CC(=O)NCc1ccc(F)cc1)C(=O)CN1CCN(c2cc(Cl)ccc2C)CC1	6.31µM*	-17.2%	-12.9%
CNc1c(Cl)cc(/C=C2\C=Cc3ccccc32)cc1Cl	.	31.2%	-3.2%
COc1ccc(OC)c(CN2CCCC(C(=O)c3ccccc3SC)C2)c1 (stereo not drawn)	10µM*	-21.3%	9.5%
Clc1ccc(-c2csc(N3CCOCC3)n2)cc1	-9.0%	-17.4%	-1.2%
Cc1cc(C)c(Cc2c(C)nc3c(C(=O)NCc4ccco4)cnn3c2C)c(C)c1	8.91µM*	10.5%	-2.7%
COc1ccc(CCC(=O)Nc2ccc(S(=O)(=O)N3CCOCC3)cc2)cc1	-19.4%	-23.6%	-4.3%
COc1ccc2c(c1)OC[C@H]1[C@H]2N2C(=O)[C@H](C)NC(=O)[C@@]2(C)[C@H]1c1ccccc1	-0.2%	i	-6.7%
Brc1ccc(-c2csc(/N=C/N3CCCC3)n2)cc1	11.2µM*	-15.0%	-27.0%
O=C(c1cnn2c1NC(=C1CC1)C=C2C(F)F)N1CCc2ccccc21	.	-7.3%	-20.8%
CC(C)CCCC(C)C1CCC2C3CC[C@H]4CC(=O)CC[C@@]4(C)C3CC[C@@]12C (stereo partly drawn)	.	i	0.0%

Bioassay records from PubChem BioAssay.
